B1: chr3:35977374:35977375:+_ENSMUSG00000027710_ENSMUST00000011492|mus_hu|motif|central (ssRNA)
RNA: GGGAGUUCUACAGUCCGACGAUCCACAGGUAUCUUGGUGUUUUCAAAAUGGACUUCACAAGUGUUGGAGCCCCGAAUGCCGGAUUUAUCUUCGGGUUUCCCAUUAGUGACUCCACCAAAGUCUCUUUCUACUAUGAAUGCUGUCAACAGAGGAUUGAGCAUCA
B2: chr2:24917620:24917621:+_ENSMUSG00000006476_ENSMUST00000102931|mus_mus|motif|central (ssRNA)
RNA: GGGAGUUCUACAGUCCGACGAUCAGUAAUGCUGCUUCCCUUCAAAUUGUUUCAGGGGUGUAAAAAAAUUGCACUUAUUUCGGUGAACCCCAUGGAGGGGAUCCCCAAUGCUGCUGCCUCCAGGCGAGGCAUGACAGGUCAAUGCAACAGAGGAUUGAGCAUCA
B3: chr5:10264850:10264851:+_ENSG00000150753_ENST00000503026|hu_hu|FALSE|FALSE (ssRNA)
RNA: GGGAGUUCUACAGUCCGACGAUCUUCUCAAUGUCUUCAUUCUUCAGAUUCUCCAGGCUUACGAAUGUCAUCAAUCUUCAAAAUCAUUCUAACCAUUUGUGUUGCAAGAGAUAUCUGUUGCUUUUUGCCAAUCAAGGUUUCUAUCAACAGAGGAUUGAGCAUCA
B4: chr6:13786029:13786030:-_ENSMUSG00000048216_ENSMUST00000115492|mus_mus|FALSE|FALSE (ssRNA)
RNA: GGGAGUUCUACAGUCCGACGAUCAAAAACUCUCCAAUAGCAGGCCACCAGGUAGGGACCCCACAAGGUUAGGAAGAGGAAAGUCAUUAUAUAAAACAUUCUGCUGAUUCUUUUCUCCAUUUUGAACUCAUCCAAGACCAAUAGCAACAGAGGAUUGAGCAUCA
B5: 85396044_85398007_762_3pUTR_ENSMUSG00000021549_ENSMUST00000109552|mouse|control|control (ssRNA)
RNA: GGGAGUUCUACAGUCCGACGAUCCACCAAUGUAGUAAUCACCACACAUAGCAAUAAUCCUAAAAUGAUUGACAACAUUUGUCUGACUAAGGAAUGAAAGUACAAAGGACCCCGGCCUCCGAUCACUCUCUCUUAUAAGAUAGCCAACAGAGGAUUGAGCAUCA
B6: chr12:75046761:75046762:+_ENSMUSG00000021109_ENSMUST00000021530|mus_mus|FALSE|FALSE (ssRNA)
RNA: GGGAGUUCUACAGUCCGACGAUCAUAUAGAAAAUAUAAAUAGACUGCUGAGCCACCAGUGUCCAAAAAUAACCAACAGAAACAAAAACCCAACAAACAACAACAACUGAACAAAAACAUUAACAAUCAAAAGGAAUGAGAUUACAACAGAGGAUUGAGCAUCA
B7: chr4:34514055:34514056:+_ENSMUSG00000028291_ENSMUST00000084299|mus_mus|motif|central (ssRNA)
RNA: GGGAGUUCUACAGUCCGACGAUCCUGGGGAGGAGGUGCAGCAAUAAACAUUUGUUAAAAAGACUGAUAGAAUAAAUAAAACGGCCAAAAAAUAAUAAAGAAAAUCAUAUAAACCCAUUCUGAAACCCCAAGAAAAGUCCUGAACAACAGAGGAUUGAGCAUCA
B8: chr4:34514055:34514056:+_ENSMUSG00000028291_ENSMUST00000084299|mus_mus|FALSE|FALSE (ssRNA)
RNA: B7 RNA with G82U, G83A
B9: chr2:166767530:166767531:+_ENSMUSG00000002718_ENSMUST00000002790|mus_mus|FALSE|FALSE (ssRNA)
RNA: GGGAGUUCUACAGUCCGACGAUCAAAUAUUUCUUGUAAUGCUAGUGCCCCAUACUUAAUGCAAUAUAAGUUAAUAAACACUAAGAAACUCUUGAUAAACUUGGUGGUCUUGGAGUUUUGCAGUCUCUGGAAUAGUAGAAUGAACAACAGAGGAUUGAGCAUCA

Substitutions are numbered along the chain they refer to. Whole data set: some 24,000 sequences, median “enrichment r” near 0.99, cut for the highest 2% near 3.7. The list comes from a sample in which the highest values are over-represented; it also holds similar and randomly drawn sequences.

This assay addresses T1, UNK ZnF1-3 (human, UniProt Q9C0B0 31-174).
T1 sequence: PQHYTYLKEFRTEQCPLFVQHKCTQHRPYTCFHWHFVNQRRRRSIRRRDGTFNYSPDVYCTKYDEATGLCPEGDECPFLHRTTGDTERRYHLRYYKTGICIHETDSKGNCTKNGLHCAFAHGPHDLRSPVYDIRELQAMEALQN
Description: nsRBNS (natural sequence RNA bind-n-seq); RBNS binding buffer (assumed for nsRBNS): 25 mM Tris pH 7.5, 150 mM KCl, 3 mM MgCl2, 0.01% Triton X-100, 500 ug/ml BSA, 20 U/ml SUPERase-In, 4 C; UNK is unkempt and MSI1 is Musashi-1; names of the RNAs are library labels; protein concentration not given here; high values mean tight binding.
Take B1: the binding signal is 0.637 enrichment R.

B2 registered a binding signal of 1.02 enrichment R.

On to B3, for which the binding signal came out at 0.579 enrichment R.

Take B4: the binding signal is 1.71 enrichment R.

Molecule B5 gave a binding signal of 0.49 enrichment R.

Consider B6, for which the binding signal came to 3.57 enrichment R.

Consider B7, for which the binding signal is 15.2 enrichment R.

As for B8, the binding signal amounted to 8.55 enrichment R.

The molecule B9 displayed a binding signal of 1.05 enrichment R.

Source of the values: publication PMC12136788.
